# Screening data (PubChem)
# PrPC TRFRET: inhibitors of human cell surface prion protein PrPC, primary screen, cell-based, TR-FRET | 370,000 compounds, 0.43% hits | TR-FRET read-out | inhibition, % at 13.8 µM | AID 720596, 2013; in the data active means inhibition above about 24%; further: 0% = median of the test wells and 100% = reference compound wells
# DUSP3 inh: VHR1 phosphatase inhibitors, primary screen, biochemical, absorbance, uHTS; inhibition, % at 13.3 µM; 290,000 compounds, 0.52% hits; recombinant VHR phosphatase, pNPP absorbance; Dual specificity protein phosphatase 3 (Homo sapiens), P51452; in the data active means inhibition above about 50%
# TcdB inh: TcdB glycohydrolase inhibitors, primary screen, biochemical, single point, plate reader; Toxin B (Clostridioides difficile), P18177; TcdB glycohydrolase enzymatic assay; inhibition, % at 9.99 µM; 350,000 compounds, 0.24% hits; in the data active means inhibition above about 10%
# PrPC TRFRET cf: confirmation of inhibitors of cell surface human prion protein, confirmation, cell-based, TR-FRET; shares compounds with PrPC TRFRET; cell surface PrPC level; inhibition, % at 13.8 µM; 1,500 compounds, 65% hits; in the data active means inhibition above about 25%
# LD9 cytotox: cytotoxicity in LD9 cells, cytotoxicity control for cell surface PrPc inhibitor project, cell-based, luminescence, high throughput | luminescence viability | inhibition, % at 13.8 µM | shares compounds with PrPC TRFRET | 1,500 compounds, 29% hits | AID 743201, 2013; in the data active means inhibition above about 9.5%
# * hit, by the source's call; · = no result shown. Only some compounds are listed: those with a hit (about 0.82% of all), similar ones and a draw of the others.
SMILES,PrPC TRFRET,DUSP3 inh,TcdB inh,PrPC TRFRET cf,LD9 cytotox
CO[C@H]1CN(C)C(=O)c2cc(NS(=O)(=O)c3ccccc3C)ccc2OC[C@H](C)N(C)C[C@@H]1C,·,·,-1.7,·,·
CCSc1ncnc2sc3c(c12)CCC3,0.6,14.8,·,·,·
COc1ccc(Cl)cc1/C=C/c1ccc2cccc(O)c2n1,-10.5,-2.2,0.0,·,·
COc1ccc(C(=O)Nc2ccccc2C(=O)NC(Cc2ccc(O)cc2)C(=O)NNC(=O)c2ccccc2)cc1 (configuration not stated),-0.4,-1.0,·,·,·
O=C(O)C[C@@H]1C[C@H]2c3cc(NC(=O)Nc4ccc(F)cc4)ccc3O[C@H]2[C@H](CO)O1,·,·,-0.4,·,·
COc1ccc(C(=O)Nc2ccccc2C(=O)NC(Cc2ccc(O)cc2)C(=O)NNC(=O)c2ccc(C)cc2)cc1 (configuration not stated),82.9*,1.9,-9.6,5.6,-1.3
COc1ccnc2c1c(=O)n(Cc1ccccc1Cl)c(=O)n2C,7.5,25.2,-1.4,·,·
O=C(CC(F)(F)F)N1C[C@@H]2[C@H](c3ccccc31)[C@@H](CO)N2C(=O)C1CCCC1,·,·,0.1,·,·
COC(=O)Cc1c(C)c2ccc(OCC(=O)N3CCCC(C)C3)c(C)c2oc1=O (configuration not stated),26.4*,-4.4,-1.6,37.8*,8.7
CC(=O)Nc1ccc(S(=O)(=O)NCc2ccc3c(c2)cc(C)n3C)cc1,34.5*,35.7,7.8,11.3,3.4
Clc1ccc(/C=N/Nc2ncnc3nc[nH]c23)cc1,-12.2,21.3,1.8,·,·
C[C@@H]1CN([C@@H](C)CO)C(=O)c2cc(C3=CCCCC3)cnc2O[C@@H]1CN(C)C(=O)c1ccncc1,·,·,0.1,·,·
C[C@@H]1CN([C@@H](C)CO)C(=O)c2cc(-c3ccc(C#N)cc3)cnc2O[C@H]1CN(C)C(=O)Nc1ccccc1,·,·,-1.3,·,·
CCCCCCn1c(=O)n2n(c1=O)C[C@]1(OC(=O)Nc3cccs3)CN(S(=O)(=O)c3ccc(C)cc3)C[C@]1(O)C2,24.8*,·,3.5,5.1,0.5
C/C=C/c1ccc(OCCn2nnc3ccccc32)c(OC)c1,2.2,11.4,-0.3,·,·
O=C(C[C@@H]1CC[C@@H](NC(=O)Nc2ccc3c(c2)OCO3)[C@@H](CO)O1)NCc1ccc2c(c1)OCO2,·,·,-1.8,·,·
Cc1nn(C)cc1CN(C)C(=O)c1cc(-c2ccccc2)nc2ccc(Br)cc12,68.3*,19.0,-0.1,80.6*,6.4
Cc1ccc(NC(=O)c2ccc(Nc3c([N+](=O)[O-])cc([N+](=O)[O-])cc3[N+](=O)[O-])cc2)cc1,24.8*,-3.9,0.4,6.9,36.7*
Cc1ccccc1NC(=O)CCS(=O)(=O)c1ccc(Br)cc1,-3.5,-20.5,-0.4,·,·
O=C(Nc1ccccc1F)N[C@@H]1C=C[C@H](CC(=O)N2CCCCC2)O[C@H]1CO,·,·,-0.8,·,·
CC(C)N1CCc2c(sc(NC(=O)c3ccc([N+](=O)[O-])o3)c2C(N)=O)C1,48.6*,27.3,0.7,62.5*,54.3*
NC(COCc1ccccc1)c1csc(Nc2ncccn2)n1 (configuration not stated),5.4,·,0.3,·,·
C[C@H](CO)N1C[C@H](C)[C@@H](CN(C)C(=O)Nc2ccc(C(F)(F)F)cc2)Oc2ncc(-c3cccnc3)cc2C1=O,·,·,1.4,·,·
CCCCC[C@H]1CCCCC[C@@H](O)C[C@@H](O)[C@@H](O)/C=C/C(=O)O1,-5.3,·,1.2,·,·
CO[C@@H]1CN(C)C(=O)c2cc(NC(C)=O)ccc2OC[C@@H](C)N(C(=O)CN2CCOCC2)C[C@H]1C,·,·,1.3,·,·
SMILES,PrPC TRFRET,DUSP3 inh,TcdB inh,PrPC TRFRET cf,LD9 cytotox
O=C(c1cc(C2CC2)nc2ccc(Br)cc12)N1N=C(C(F)F)CC1(O)C(F)F (configuration not stated),31.4*,-0.3,·,21.5,0.8
COC(=O)NNC(=O)COc1ccc2ccccc2c1Br,34.4*,-0.5,0.5,49.1*,-0.7
CCOC(=O)C1=C(c2ccccc2)NC(=O)NC1c1ccc(O)c(OCC)c1 (configuration not stated),3.7,5.9,0.3,·,·
CO[C@H]1CN(C)C(=O)c2cc(NC(C)=O)ccc2OC[C@H](C)N(Cc2ccncc2)C[C@@H]1C,·,·,0.6,·,·
Cc1noc(C)c1NC(=O)N(C)C[C@@H]1Oc2ccc(NC(=O)CCC(F)(F)F)cc2C(=O)N([C@H](C)CO)C[C@H]1C,·,·,0.5,·,·
NS(=O)(=O)c1ccc(NC(=O)CSc2nc3ccccc3c(=O)n2-c2ccc(Br)cc2)cc1,33.6*,·,·,20.2,-1.5
N#Cc1c(SCC(=O)Nc2nncs2)sc2c(O)cc(=O)[nH]c12,26.8*,-2.9,0.8,1.1,-3.6
